Screens: PubChem, National Center for Advancing Translational Sciences (NCATS)
This is a sample that favours compounds with a hit; in the whole collection about 0.99% have one here.
TRHR ag: TRH receptor (human) agonism; P34981; TRHR cells, calcium flux fluo-8, FDSS agonist mode; activation, % at 2 µM; 360,000 compounds, 0.18% hits; in the data active means activation above about 30%; further: 0% is about no effect
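TRHR-expressing cells loaded with fluo-8 calcium dye; 23 nL library compound pin-transferred, kinetic FDSS fluorescence (Ex 480/Em 530) recorded about 180 s for agonist-induced calcium release, before a 10 nM TRH EC20 addition for potentiator mode.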
TRPML1 inh: human mucolipin-1 channel inhibition | Q9GZU1 | AID 624415 | TRPML1-inducible cells, Ca2+ dye fluorescence, FDSS; active compounds read low; inhibition of EC80 agonist-evoked calcium signal | activity change, negative = inhibition, % (concentration not given with the values) | 390,000 compounds, 0.02% hits; in the data active means activity change below about -50%; inconclusive means between about -30% and that limit;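 further: stimulus is agonist 54-4 at its EC80 concentration; on the % scale 0 is the no-effect control and ±100 the full control effect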
Target sequence (Q9GZU1 whole entry, looked up): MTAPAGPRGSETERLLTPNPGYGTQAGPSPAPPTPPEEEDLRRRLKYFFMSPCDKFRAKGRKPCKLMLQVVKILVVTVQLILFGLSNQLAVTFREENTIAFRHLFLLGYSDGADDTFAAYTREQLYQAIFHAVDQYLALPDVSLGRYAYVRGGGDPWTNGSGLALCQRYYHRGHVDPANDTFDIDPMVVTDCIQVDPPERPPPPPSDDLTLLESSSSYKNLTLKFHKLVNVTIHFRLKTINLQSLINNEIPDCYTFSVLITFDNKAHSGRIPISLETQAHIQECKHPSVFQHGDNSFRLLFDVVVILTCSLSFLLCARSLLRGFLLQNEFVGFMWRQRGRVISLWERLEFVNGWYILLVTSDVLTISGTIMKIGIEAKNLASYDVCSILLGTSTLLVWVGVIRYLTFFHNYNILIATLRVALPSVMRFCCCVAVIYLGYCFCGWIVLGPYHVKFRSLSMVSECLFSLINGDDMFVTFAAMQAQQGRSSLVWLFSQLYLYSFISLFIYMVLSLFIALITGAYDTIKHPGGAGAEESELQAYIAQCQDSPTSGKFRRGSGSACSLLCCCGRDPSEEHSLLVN
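TRPML1-DL cells, Tet-induced overnight (~16 h, 37 °C) at 1,500 cells/well, were loaded with Ca8 no-wash dye plus quencher for 45-90 min at room temperature. Compounds were pinned during FDSS kinetic reading; agonist 54-4 at EC80 (4 uM final) then added.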
TRPV1 agonist: activates the human vanilloid receptor TRPV1; Q8NER1; TRPV1-expressing cells, Fluo-8 calcium influx, agonist mode; activation, % at 8.33 µM; 320,000 compounds, 0.19% hits; in the data active means activation above about 80%; inconclusive means between about 30% and that limit; further: 0% is about no effect
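TRPV1-expressing cells were cultured overnight at 35.5C and loaded with Fluo-8 calcium dye for 40 to 90 min at room temperature. After a 10 s baseline, compound was added and calcium influx was read kinetically for 3 min (ex 480/em 520 nm).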
TRPV1 potentiator: human TRPV1 potentiation; AID 540277; TRPV1-expressing cells, Fluo-8 calcium influx, capsaicin EC20 potentiation; potentiation, % at 8.33 µM; Q8NER1; 320,000 compounds, 0.02% hits; in the data active means potentiation above about 80%; inconclusive means between about 30% and that limit; further: 0% is about no effect
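Cells expressing TRPV1 were dye-loaded with Fluo-8 and read kinetically: 10 s baseline, 3 min after compound (agonist portion), then 2 min after EC20 capsaicin (allosteric enhancer portion). Calcium-bound dye fluorescence at 480/520 nm.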
TRPML1 agonist: human mucolipin-1 channel agonism; TRPML1-expressing cells, Ca2+ dye fluorescence, FDSS; AID 624414; activation, % (concentration not given with the values); 410,000 compounds, 0.12% hits; Q9GZU1; in the data active means activation above about 50%; inconclusive means mostly about 30% to 49%; further: 0% is about no effect
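In this qHTS format, compounds were pin-transferred onto Ca8-dye-loaded TRPML1-DL cells induced with Tet overnight, and intracellular Ca2+ fluorescence was recorded kinetically for 110 s after a 10 s baseline. A subsequent 4uM final 54-4 (EC80) addition followed by a second 110 s read served as the antagonist phase.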
TRHR enhancer: allosteric enhancers of human TRH receptor. enhancement, % at 2 µM. TRHR cells, fluo-8 calcium fluorescence, EC20 TRH enhancement. P34981. 360,000 compounds, 0.66% hits; in the data active means enhancement above about 30%; further: 0% is about no effect
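Enhancer read-out: after compound pinning and an initial kinetic agonist-mode read, an EC20 of TRH (10 nM final) was injected and fluo-8 calcium signal (Ex 480/Em 530) followed at 1 s/cycle for 100 cycles in TRHR-expressing cells.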
* = called active by the depositor.

`CCOC(=O)C1CCN(c2ncnc3c2c(-c2ccccc2)cn3-c2ccccc2)CC1` gave TRHR ag 1, TRPML1 inh -17, TRPV1 agonist 6, TRPV1 potentiator 2, TRPML1 agonist 75* and TRHR enhancer 0.
Screening CCOc1ccc2c(c1)c(=O)c(S(=O)(=O)c1ccc(C)cc1)cn2Cc1ccccc1Cl returned TRHR ag 2, TRPML1 inh -17, TRPML1 agonist 1 and TRHR enhancer -4.
`CCCn1cccc(C(=O)Nc2ccc(OC)cc2)c1=O` gave TRHR ag 0, TRPML1 inh -1, TRPV1 agonist 24, TRPV1 potentiator -16, TRPML1 agonist 0 and TRHR enhancer 1.
For CC(NS(=O)(=O)c1ccccc1[N+](=O)[O-])c1ccccn1 (stereo not given) the results were TRPML1 agonist 0.
Screening Cc1ccc2scc(N3CCN(c4ccc(F)cc4)CC3)c(=O)c2c1 returned TRHR ag 0, TRPML1 inh -7, TRPML1 agonist -1 and TRHR enhancer 39*.
For O=C(CNC(=O)c1ccccc1)NC1(C(=O)NC2CCCC2)CCCCC1 the results were TRHR ag 0, TRPML1 inh 6, TRPV1 agonist -1, TRPV1 potentiator -11, TRPML1 agonist -1 and TRHR enhancer -5.
`CC(C)(C)c1ccc(C(=O)NCC(c2cccs2)S(=O)(=O)c2cccs2)cc1` (stereo not given) gave TRHR ag 0, TRPML1 inh 36, TRPML1 agonist 2 and TRHR enhancer 45*.
Screening Cc1[nH]c2ccc(F)cc2c1CCNC(=O)c1cc2cc(Cl)ccc2oc1=O returned TRHR ag 0, TRPML1 inh 19, TRPML1 agonist 3 and TRHR enhancer 4.
For CCc1ccccc1NC(=O)Cn1c(=O)n(Cc2ccc(OC)cc2)c(=O)c2oc3ccccc3c21 the results were TRHR ag -1, TRPML1 inh -25, TRPML1 agonist 1 and TRHR enhancer 35*.
`COC(=O)c1cc(NC(=O)Nc2ccccc2)ccc1Cl` gave TRHR ag 1, TRPML1 inh 14, TRPV1 agonist 83*, TRPV1 potentiator -21, TRPML1 agonist 1 and TRHR enhancer -2.
For Cc1cc2c(n1-c1ccc(C(=O)NCCc3ccc(Cl)cc3)cc1)CCC(C)C2 (stereo not given) the results were TRHR ag 0, TRPML1 inh 19, TRPML1 agonist 1 and TRHR enhancer 31*.
For O=C(N/N=C/c1cccnc1)c1ccc2c(c1)OCO2 the results were TRHR ag 0, TRPML1 inh 15, TRPV1 agonist 90*, TRPV1 potentiator -36, TRPML1 agonist 0 and TRHR enhancer -1.
Screening O=C(CSc1ncnc2c1cnn2CCO)Nc1cccc(C(F)(F)F)c1 returned TRHR ag 0, TRPML1 inh -12, TRPV1 agonist 2, TRPV1 potentiator 4, TRPML1 agonist 0 and TRHR enhancer 31*.
`CC(C)(C)CC(C)(C)N=C1Nc2ccc(Cl)cc2N[C@]12C[C@H]1CCCC(=O)N3CC[C@@H](C2)[C@@H]13` gave TRPML1 agonist 0.
`CC(C)NC(=O)c1onc(CSc2ccccc2)c1C(=O)O` gave TRHR ag 1, TRPML1 inh -5, TRPV1 agonist 2, TRPV1 potentiator 7, TRPML1 agonist 0 and TRHR enhancer 31*.
O=C1NNC(c2ccccc2)=N/C1=C\c1ccco1 was read as TRHR ag 1, TRPML1 inh -11, TRPV1 agonist 1, TRPV1 potentiator 9, TRPML1 agonist 0 and TRHR enhancer -5.
For CC(C)COc1ccc(CC(=O)NO)cc1 the results were TRPML1 agonist -1.
Screening COc1ccc(-c2cc(C(F)F)n3ncc(C(=O)Nc4cc(C)on4)c3n2)cc1 returned TRHR ag 1, TRPML1 inh 3, TRPV1 agonist 85*, TRPV1 potentiator -18, TRPML1 agonist 0 and TRHR enhancer 9.
`O=S(=O)(c1ccccc1)c1nc(-c2cccs2)oc1N1CCCCC1` gave TRHR ag 0, TRPML1 inh 24, TRPML1 agonist 3 and TRHR enhancer 36*.
